# Source: the supplement of paper PMC6555819
# Legend:
# Assay in all cases: PBM binding z-score (relative to random genomic background probes); higher = stronger binding; sequences stand for … in GC…GCGATTGACAGCGTAGAATGAAGG
# [1] = tested on: PPARg:RXRa DBDmut IVT, anti-RXR (DBD mutation: RXRa K156A/R161A, NR concentration 270 nM, RXRa partner concentration 90 nM)
# Procedure, shortened: (§1)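 Custom Agilent 4×180K protein-binding microarrays carried double-stranded probes, each with a 34-nt variable region. These regions held direct-repeat seeds, single-nucleotide variants, half-site ablations and random human genomic background sequences. Ligand-free nuclear receptor dimers were incubated on the arrays for 1 h, antibodies against each partner (one per run) detected binding, and scanned fluorescence was regression-normalized. Binding z-scores take the random background probes as reference.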
# [2] = tested on: PPARg:RXRa IVT, anti-PPARg (NR concentration 270 nM, RXRa partner concentration 90 nM)
# Procedure, shortened: as §1
# [3] = tested on: PPARg DBDmut:RXRa IVT, anti-PPARg (DBD mutation: PPARg1 K132A/R137A, NR concentration 270 nM, RXRa partner concentration 90 nM)
# Procedure, shortened: as §1
# [4] = tested on: PPARg DBDmut IVT, anti-PPARg (DBD mutation: PPARg1 K132A/R137A, NR concentration 270 nM)
# Procedure, shortened: as §1
# [5] = tested on: PPARg homodimer (NR concentration 180 nM)
# Procedure, shortened: as §1
# [6] = tested on: PXR:RXRa (NR concentration 270 nM, RXRa partner concentration 90 nM)
# Procedure, shortened: as §1
# [7] = tested on: PXR homodimer (NR concentration 270 nM)
# Procedure, shortened: as §1
# [8] = tested on: RARa:RXR (NR concentration 270 nM, RXRa partner concentration 90 nM)
# Procedure, shortened: as §1
# [9] = tested on: RARa homodimer (NR concentration 270 nM)
# Procedure, shortened: as §1
# [10] = tested on: RARb:RXRa (NR concentration 270 nM, RXRa partner concentration 90 nM)
# Procedure, shortened: as §1
# [11] = tested on: RARb homodimer (NR concentration 270 nM)
# Procedure, shortened: as §1
# [12] = tested on: RARg:RXRa (NR concentration 270 nM, RXRa partner concentration 90 nM)
# Procedure, shortened: as §1
# [13] = tested on: RARg homodimer (NR concentration 270 nM)
# Procedure, shortened: as §1
# [14] = tested on: RXRa DBDmut IVT, anti-RXR (DBD mutation: RXRa K156A/R161A, NR concentration 90 nM)
# Procedure, shortened: as §1
# [15] = tested on: RXRa homodimer (NR concentration 180 nM)
# Procedure, shortened: as §1
# [16] = tested on: THRa:RXRa (NR concentration 90 nM, RXRa partner concentration 90 nM)
# Procedure, shortened: as §1
# [17] = tested on: THRa homodimer (NR concentration 90 nM)
# Procedure, shortened: as §1
# [18] = tested on: VDR homodimer (NR concentration 270 nM)
# Procedure, shortened: as §1
Sequence,PBM binding z-score [1],PBM binding z-score [2],PBM binding z-score [3],PBM binding z-score [4],PBM binding z-score [5],PBM binding z-score [6],PBM binding z-score [7],PBM binding z-score [8],PBM binding z-score [9],PBM binding z-score [10],PBM binding z-score [11],PBM binding z-score [12],PBM binding z-score [13],PBM binding z-score [14],PBM binding z-score [15],PBM binding z-score [16],PBM binding z-score [17],PBM binding z-score [18]
CAGCCTAGGTCAGGGCCAGTGTAGGAGGAACGTT,1.13,1.58,-0.0989,-1.49,0.588,0.476,-0.524,1.01,-0.522,3.5,2.75,2.76,3.69,-0.674,1.58,2.17,0.608,-0.169
CCTACTGGGCCTAAAAGGTCATTGATGCCGATAA,0.181,1.85,-0.634,-1.2,2.99,4.85,2.21,5.06,1.56,4.02,4.24,4.67,3.93,0.753,4.91,3.08,0.544,2.73
CCAGACAGATGAAAGGTAACTCAGTCTGGTACGC,-0.108,-0.154,-0.0341,-0.512,0.444,0.0908,0.0132,0.186,0.861,0.167,0.123,0.253,0.272,-0.0479,0.612,0.108,-0.299,0.123
TGAATGAGGTAATAAGATCAGGGAACGTTGCAAA,0.356,1.03,0.129,-0.853,-0.59,-0.275,-0.242,-0.0415,-0.474,-0.231,-0.532,0.204,0.306,-1.15,0.365,0.991,-0.205,-0.404
CGTCCAAGGTCAGCAGGTCAGTTAAAGCGACGTG,3.4,3.71,-0.851,-0.676,3.29,3.76,0.476,4.7,1.05,5.53,5.1,6.48,7.2,2.34,5.18,4.27,2.96,1.71
TCAGACAGGTGTAGGTAACTCAGGTACGCAGTCG,2.33,0.315,0.327,-0.523,0.265,0.373,0.461,0.495,0.784,0.406,0.242,0.0352,0.143,1.07,0.607,0.923,0.621,0.47
CCGAGTAGGTTATGGGCCATTCAGGCAACGGTGA,3.19,2.58,-0.937,-0.608,1.06,-0.326,-0.187,-0.0932,-0.148,0.816,0.655,0.305,0.328,-0.165,0.5,0.298,0.0929,-0.0394
ATCGCTAGGTAAAGTTCAGTGAAAGATCGATAGA,-0.192,0.414,-0.0288,-0.241,0.606,1.42,1.26,0.812,-0.216,2.37,2.03,1.75,1.86,0.79,1.03,0.617,-0.888,1.49
GGAACGAGGGCATTGGAGTTGATAGCATGGCGAT,3.13,1.96,-0.193,-0.133,0.272,2.48,0.836,0.409,-0.598,1.72,1.04,1.13,1.42,2.75,0.72,1.9,-0.24,2.58
CCTTCCGGGTCACGAGGTTATAGCACGACGAGCG,5.56,6.43,0.639,-0.0446,2.53,4.81,0.436,5.82,0.661,4.55,4.02,6.06,5.4,1.68,7.05,4.22,2.95,2.57
CTACCAAGGTGAACTAGGTCGTTGATTACTATTC,3.53,3.8,0.391,0.182,0.824,1.4,0.424,1.61,0.0789,1.97,1.98,1.45,1.42,0.925,1.49,2.82,1.68,0.82
ATCTCTAGGTAAAGCTCAGTGAAAGATCGATAGA,2.67,1.38,0.778,0.893,0.544,-0.131,0.14,0.258,0.432,0.0103,-0.225,0.103,0.259,-0.165,-0.128,0.19,-0.0384,-0.271
ATCTCTAGGCAAGACTCAGTTCAGTGAAGAACGC,0.117,-0.103,0.0484,-0.188,0.522,0.202,0.453,-0.255,-0.0609,-0.159,0.298,-0.279,0.0763,0.109,-0.365,0.205,0.122,1.01
CCTTACGGGTCAAGGTTAGAGCACGGGTGGTACG,1.69,3.34,0.826,0.266,2.42,3.08,-0.133,3.92,0.744,4.13,3.19,4.77,4.65,-0.0809,4.97,2.94,0.656,1.05
CATACAGGGTCAGCTAGGCAAGAGTAGGGACGGC,0.883,2.27,0.128,0.564,1.62,1.97,-0.336,2.62,0.47,3.91,2.9,4.17,4.1,1.22,4.03,2.94,1,0.693
TAGCCTAGGTCATGGGGCCAGTATAGTACGCATC,1.84,3.72,0.968,-0.401,3.22,2.19,-0.641,3.54,0.443,3.94,3.29,4.5,4.7,0.621,3.6,3.49,1.43,1.05
TAGCCTAGGTCATTCAGCGGCCAGTATAGAAAGC,1.69,2.65,0.127,-0.00854,2.11,1.94,-0.494,3.02,-0.474,3.92,2.81,5.65,4.44,1.85,3.07,2.74,0.53,1.04
AGTCAAAGTTCAGGACCAGGTAACGTAAAGCACG,-0.279,1.91,0.221,0.246,1.9,2.47,1.19,2.67,0.885,4.37,3,4.41,4.51,2.84,2.91,3.14,0.673,1.72
CGTCCAAGGGCAAGGTCAGTGAAAGAGACTCGAA,0.735,1.62,-1.01,-1.55,0.963,1.68,-0.101,2.16,0.0198,3.94,3.82,3.23,4.43,1.07,2.23,2.9,1.11,1.21
CTCGGAAGGTCGTGCTCAGGTGAGTATACCAAAC,0.012,0.881,-0.0386,-0.266,0.944,1.55,-0.228,2.36,-0.507,2.5,1.95,3.34,2.31,1.18,2.37,3.59,1.15,0.743
CCTACTGGGCCTTTCAGAGGTCATTGATCATATG,2.39,2.44,-0.307,0.081,2.46,4.68,2.5,4.52,1.01,2.8,3.64,3.43,2.71,0.749,3.84,3.04,1.36,2.8
GCTATTAGTTGAATGGGCAACCGAATGATTCTCG,0.75,-0.332,-0.684,0.178,-0.436,-0.587,-0.28,-0.707,0.153,-0.226,-0.506,-0.114,0.0984,0.405,-0.209,-0.559,-0.678,-0.095
TCGAGTATGTTAGGGGCATTCAGAATGGCGTCGA,0.969,-0.000912,-0.506,-1.16,-0.24,0.712,0.579,0.48,0.135,0.606,0.285,-0.134,-0.085,1.26,0.27,0.709,-0.0845,1.66
ATATGTAGGTTATCGGGTGATTCAGTTTGCGCAT,7.59,7.22,2.9,2.24,1.51,1.07,1.12,0.995,1.96,1.15,1.27,0.897,0.751,0.935,1.26,1.27,1.49,0.83
ACAGACAGGTGATGAAGGTACCTCAGGCTATCAT,-0.0914,0.0194,0.29,0.042,-0.0635,-0.279,0.235,0.00944,-0.363,-0.00921,-0.181,0.158,0.411,-0.579,0.4,0.509,-0.21,-0.451
ATCTCTAGGTAAAGATCAGTGAAAGATCGATAGA,1.79,1.45,0.659,1.08,0.78,-0.0968,0.169,0.174,0.687,0.0569,-0.585,0.367,0.528,-0.253,0.257,0.044,-0.362,-0.142
GCTTGTAGATCAAGGTCAAGAAAGACTAAGCTAA,2.14,2.87,0.431,-0.296,1.34,2.63,0.449,3.08,0.173,3.5,3.18,3.61,3.42,1.03,3.6,3.36,1.74,1.37
TTATATAGGTAATACAGGTGAAAGTCGGCATCTA,6.01,5.97,1.64,2.72,1.34,0.367,0.343,0.639,1.4,0.616,0.731,0.618,0.933,0.117,1.11,1.06,0.46,0.401
TCGATTAGGTTAGGGGCATTCAGAATGGCGTCGA,1.99,0.798,-0.691,0.33,1.07,0.603,0.447,0.692,0.352,1.57,1.25,0.511,0.723,1.34,0.857,1.33,0.776,1.08
